Measured values published in PubChem BioAssay (NCATS).
Results filed as inconclusive are left out. Activity calls are given as the source filed them. Unless noted, the call rests on the fitted dose curve; in most records, active means well fitted cell-killing curve with a large enough effect; inconclusive means small, poorly fitted or top-dose-only effect, or effect the other way; inactive means no such curve, though single readings can be large or run the other way.

Columns and labels:
[1] = Quantitative High-Throughput drug screen in 47 multiple myeloma cell lines against the NCATS MIPE library collection: KMS28PE_JCRB cell viability assay (AID 1918983); further: nearly all actives have a fitted effect of over 35% in size
In short: (§1)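 Myeloma cells (500/well) treated with MIPE 4.0 compounds for 48 h at 37 °C, 5% CO2. Viability read as ATP via CellTiter-Glo luminescence after 5 min at RT; DMSO-only wells = 100%, media-only = 0% viability.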

[2] = Quantitative High-Throughput drug screen in 47 multiple myeloma cell lines against the NCATS MIPE library collection: KMS34_JCRB cell viability assay (AID 1918985); further: nearly all actives have a fitted effect of over 40% in size
In short: as §1

[3] = Quantitative High-Throughput drug screen in 47 multiple myeloma cell lines against the NCATS MIPE library collection: OCIMY7_PLB cell viability assay (AID 1918987); further: nearly all actives have a fitted effect of over 65% in size
In short: as §1

[4] = Quantitative High-Throughput drug screen in 47 multiple myeloma cell lines against the NCATS MIPE library collection: OCIMY5_PLB cell viability assay (AID 1918988); further: nearly all actives have a fitted effect of over 65% in size
In short: as §1

[5] = Quantitative High-Throughput drug screen in 47 multiple myeloma cell lines against the NCATS MIPE library collection: OPM1_PLB cell viability assay (AID 1918989); further: nearly all actives have a fitted effect of over 40% in size
In short: as §1

[6] = Quantitative High-Throughput drug screen in 47 multiple myeloma cell lines against the NCATS MIPE library collection: SKMM1_PLB cell viability assay (AID 1919863); details: SKMM1 myeloma viability, CellTiter-Glo ATP, 48 h; viability: stronger effect = lower value; further: nearly all actives have a fitted effect of over 35% in size
In short: as §1

[7] = Quantitative High-Throughput drug screen in 47 multiple myeloma cell lines against the NCATS MIPE library collection: U266_ATCC cell viability assay (AID 1919864); further: nearly all actives have a fitted effect of over 35% in size
In short: as §1

[8] = Quantitative High-Throughput drug screen in 47 multiple myeloma cell lines against the NCATS MIPE library collection: XG6_PLB cell viability assay (AID 1919865); further: nearly all actives have a fitted effect of over 40% in size
In short: as §1

[9] = Quantitative High-Throughput drug screen in 47 multiple myeloma cell lines against the NCATS MIPE library collection: XG1_PLB cell viability assay (AID 1919866); further: nearly all actives have a fitted effect of over 35% in size
In short: as §1

[10] = Quantitative High-Throughput drug screen in 47 multiple myeloma cell lines against the NCATS MIPE library collection: VP6_DJ cell viability assay (AID 1919867); further: nearly all actives have a fitted effect of over 40% in size
In short: as §1

[11] = Quantitative High-Throughput drug screen in 47 multiple myeloma cell lines against the NCATS MIPE library collection: PE2_PLB cell viability assay (AID 1919869); further: nearly all actives have a fitted effect of over 35% in size
In short: as §1

[12] = Quantitative High-Throughput drug screen in 47 multiple myeloma cell lines against the NCATS MIPE library collection: PCM6_Riken cell viability assay (AID 1919870); further: nearly all actives have a fitted effect of over 30% in size
In short: as §1

[13] = Quantitative High-Throughput drug screen in 47 multiple myeloma cell lines against the NCATS MIPE library collection: RPMI8226_ATCC cell viability assay (AID 1919871); further: nearly all actives have a fitted effect of over 30% in size
In short: as §1

[14] = Quantitative High-Throughput drug screen in 47 multiple myeloma cell lines against the NCATS MIPE library collection: OPM2_DSMZ cell viability assay (AID 1919872); further: nearly all actives have a fitted effect of over 30% in size
In short: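 Primary qHTS used for cherry-picking: cells at 500/well, library compounds for 48 h (37C, 5% CO2), luminescent ATP assay.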

[15] = Quantitative High-Throughput drug screen in 47 multiple myeloma cell lines against the NCATS MIPE library collection: KMS11_JCRBsus cell viability assay (AID 1919873); further: nearly all actives have a fitted effect of over 50% in size
In short: as §1

[16] = Quantitative High-Throughput drug screen in 47 multiple myeloma cell lines against the NCATS MIPE library collection: KMS28BM_JCRB cell viability assay (AID 1919874); further: nearly all actives have a fitted effect of over 35% in size
In short: as §1

[17] = qHTS drug screen for cell cycle checkpoint inhibitors in PARPi-resistant BRCA-mutant ovarian cancer cell lines. (AID 1963452; calls by dose curve); details: PEO1/OlaR viability, CellTiter-Glo luminescence, 96 h; for Z-AUC: stronger effect = lower value
In short: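 PEO1, PEO4 and PEO1/OlaR ovarian cancer cells, 600 per well, exposed 96 h at 37C to a dilution series. Viability read by CellTiter-Glo luminescence, normalized to DMSO and empty wells; activity summarized as Z-AUC.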

[18] = Quantitative High-Throughput drug screen in 47 multiple myeloma cell lines against the NCATS MIPE library collection: UTMC2_PLB cell viability assay (AID 1919868); details: CellTiter-Glo ATP luminescence, 48 h; viability (% of DMSO control): at 45.8 µM (top of the series) unless noted; further: nearly all actives have a fitted effect of over 55% in size
In short: as §1

[19] = qHTS for identification of novel therapeutic agents for treatment of microphthalmiaassociated transcription factor (MiT) renal cell carcinoma (RCC) (AID 1963991; calls by dose curve); details: CellTiter-Glo, 48 h; for Potency: active = Z-AUC below -0.8 in all three lines; for z-score: stronger effect = lower value
In short: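 Three TFE3-fusion RCC cell lines (UOK109, UOK124, UOK145), 500 cells/well, were exposed to the 1912-compound MIPE 4.0 library for 48 hours at 37 C. Viability was read by CellTiter-Glo luminescence, normalised to DMSO (100%) and empty wells (0%), with 11-concentration curve fits.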

[20] = measured here: PEO1 parental Z-AUC
[21] = TFE3-RCC UOK109 viability, measured here: UOK109 Z-AUC
[22] = TFE3-RCC viability, measured here: UOK124 Z-AUC
[23] = TFE3-RCC viability, measured here: UOK145 Z-AUC
Potency means the concentration at half of the fitted maximal effect.

COc1cccc2nc(-c3cccs3)nc(NN3C(=O)C=C(C)C3=O)c12
active: Potency [1] 2640 nM | Potency [2] 29.6 nM | Potency [3] 26.4 nM | Potency [4] 41.8 nM | Potency [5] 83.3 nM | Potency [6] 1050 nM | Potency [7] 118 nM | Potency [8] 83.3 nM | Potency [9] 26.4 nM | Potency [10] 37.2 nM | Potency [11] 418 nM | Potency [12] 41.8 nM | Potency [13] 2090 nM | Potency [14] 1480 nM | Potency [15] 8.3 nM | Potency [16] 33.2 nM | Potency [17] 4360 nM
-2.06: Z-AUC ([17]; measured here: PEO4 Z-AUC)
-1.8: Z-AUC [17, 20]

CC[C@@H]1C(=O)N(C)c2cnc(Nc3ccc(C(=O)NC4CCN(C)CC4)cc3OC)nc2N1C1CCCC1
-0.898: z-score [19, 21]
-2.67: Z-AUC ([17]; measured here: PEO4 Z-AUC)
-2.65: Z-AUC [17, 20]
inactive: Potency [18]
-2.05: z-score [19, 22]
active: Potency [1] 74.3 nM | Potency [2] 187 nM | Potency [4] 37.2 nM | Potency [5] 93.5 nM | Potency [6] 235 nM | Potency [7] 23500 nM | Potency [9] 8.3 nM | Potency [10] 2960 nM | Potency [12] 7430 nM | Potency [13] 7430 nM | Potency [14] 59 nM | Potency [15] 20.9 nM | Potency [16] 11.8 nM | Potency [17] 43.6 nM | Potency ([19]; TFE3-RCC UOK109 viability) 4180 nM
-1.29: z-score [19, 23]

COc1cc(=C2C=c3ccccc3=N2)[nH]c1=Cc1[nH]c(C)cc1C
-0.974: z-score [19, 23]
-1.08: z-score [19, 21]
-0.978: z-score [19, 22]
active: Potency [1] 1660 nM | Potency [2] 1480 nM | Potency [3] 1480 nM | Potency [4] 833 nM | Potency [5] 5900 nM | Potency [6] 4180 nM | Potency [7] 5260 nM | Potency [8] 5900 nM | Potency [9] 2090 nM | Potency [10] 1660 nM | Potency [18] 2090 nM | Potency [11] 1480 nM | Potency [13] 1660 nM | Potency [14] 4180 nM | Potency [15] 1050 nM | Potency [16] 935 nM | Potency ([19]; TFE3-RCC UOK109 viability) 8330 nM

Cc1nc(Nc2n[nH]c3c2CN(C(=O)N[C@H](CN(C)C)c2ccccc2)C3(C)C)c2sccc2n1
inactive: Z-AUC [17] -0.766
-0.524: Z-AUC [17, 20]
active: Potency [1] 418 nM | Potency [2] 469 nM | Potency [3] 209 nM | Potency [4] 662 nM | Potency [6] 743 nM | Potency [7] 526 nM | Potency [8] 372 nM | Potency [9] 296 nM | Potency [10] 372 nM | Potency [11] 833 nM | Potency [12] 1870 nM | Potency [13] 1320 nM | Potency [14] 3720 nM | Potency [15] 37.2 nM | Potency [16] 37.2 nM
-1.06: Z-AUC ([17]; measured here: PEO4 Z-AUC)

CCn1nnc2c(N3CCOCC3)nc(-c3ccc(NC(=O)Nc4ccc(C(=O)N5CCN(C)CC5)cc4)cc3)nc21
-1.65: Z-AUC ([17]; measured here: PEO4 Z-AUC)
inactive: Z-AUC [17] -0.869
active: Potency [1] 5.9 nM | Potency [2] 148 nM | Potency [3] 3720 nM | Potency [4] 469 nM | Potency [5] 5.9 nM | Potency [6] 59 nM | Potency [18] 5.3 nM | Potency [12] 33.2 nM | Potency [13] 52.6 nM | Potency [14] 93.5 nM | Potency [15] 23.5 nM | Potency [16] 4.2 nM
-1.58: Z-AUC [17, 20]
